The results in this text go back to PubChem BioAssay AID1345085 (National Center for Advancing Translational Sciences (NCATS), 2018).

Inconclusive results are not listed. The source made the active and inactive calls. Calls come from the whole dose curve; as a rule, active = well fitted cell-killing curve with a large enough effect; inconclusive = small, poorly fitted or top-dose-only effect, or effect the other way; inactive = no such curve, though single readings can be large or run the other way.
% is set by controls: 0 for no effect and ±100 for the full control effect; potency is the fitted concentration of half-maximal effect.

This test concerns CAOV3. In words: Confirmatory qHTS for gynecologic anti-cancer compounds from libraries of approved drugs and bioactive compounds. Note: nearly all actives have a fitted effect of over 55% in size. Conditions: gynecologic cancer cell panel viability, ATPlite luminescence, 48 h; series mostly up to 57.6 µM; activity change, negative = viability loss: at the top concentration. The method in brief: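 Seeding 1,000 cells per well preceded overnight (16 h) attachment, after which 48 h drug treatment across 57.5 uM–0.977 nM (11 points) was applied. Remaining cellular ATP, detected by ATPlite luminescence, defined IC50.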
Background: In qHTS, concentration-response curves come from the screen itself.
`OCc1ccc(-c2ccc(-c3ccc(CO)s3)o2)s1`: the Potency is 0.668 µM (active). As for `CC(Oc1cc(-n2cnc3ccc(CN4CCN(C)CC4)cc32)sc1C(N)=O)c1ccccc1C(F)(F)F` (stereo not drawn), the Potency is 27.3 µM (active).

Take `OCCNC1CCCc2c1[nH]c1ccc(-c3ccccc3)cc21` (stereo not drawn): the Potency was 24.3 µM (active). In the case of `Cn1cnc2c(F)c(Nc3ccc(Br)cc3Cl)c(C(=O)NOCCO)cc21`, the “activity change, negative = viability loss” value is -18.7% (inactive). Regarding `CC[C@@]1(O)C(=O)OCc2c1cc1n(c2=O)Cc2cc3cc(O)ccc3nc2-1`, the Potency is 0.109 µM (active). On the same count and under the same terms, the result for `Cc1cc(C2CCCCC2)n(O)c(=O)c1` reads 12.5 µM (active); that for `COc1cc(N2CCC(N3CCN(C)CC3)CC2)ccc1Nc1ncc(Cl)c(Nc2ccccc2S(=O)(=O)C(C)C)n1`, 3.43 µM (active); that for `CCc1c2c(nc3ccc(O)cc13)-c1cc3c(c(=O)n1C2)COC(=O)[C@]3(O)CC`, 0.0385 µM (active). The same measure, in the same setting: as for `Cc1cnc(Nc2ccc(OCCN3CCCC3)cc2)nc1Nc1cccc(S(=O)(=O)NC(C)(C)C)c1`, the figure is 7.69 µM (active); as for `CN(C)C/C=C/C(=O)Nc1cc2c(Nc3ccc(F)c(Cl)c3)ncnc2cc1OC1CCOC1` (stereo not drawn), 10.9 µM (active); as for `Cc1ccc(C(=O)N(CCCN)C(c2oc3cc(Cl)ccc3c(=O)c2Cc2ccccc2)C(C)C)cc1` (stereo not drawn), 27.3 µM (active). On to `Cc1cc(SCc2sc(-c3ccc(C(F)(F)F)cc3)nc2C)ccc1OCC(=O)O`, for which the “activity change, negative = viability loss” value is 6.68% (inactive). The same measure, in the same setting: as for `COc1ccc(-c2ccc3c(N4CCOCC4C)nc(N4CCOCC4C)nc3n2)cc1CO` (stereo not drawn), the figure is -2.81% (inactive); as for `COc1ccc2cc3[n+](cc2c1OC)CCc1cc2c(cc1-3)OCO2`, 18.8% (inactive).

Consider `COc1ccc(-c2cc3nccn3c(Nc3ncccc3C(N)=O)n2)cc1OC`, for which the “activity change, negative = viability loss” value is -6.41% (inactive). For `O=C(NOC[C@H](O)CO)c1ccc(F)c(F)c1Nc1ccc(I)cc1F`, the “activity change, negative = viability loss” value was -17% (inactive). Turning to `Cc1ccc(C(=O)Nc2ccc(CN3CCN(C)CC3)c(C(F)(F)F)c2)cc1C#Cc1cnc2[nH]ncc2c1`, the Potency was 30.6 µM (active).

As for `CCCC(Nc1nc(-c2ccc(NC(=O)NCC)c(OC)c2)ncc1C)c1cccnc1` (stereo not drawn), the “activity change, negative = viability loss” value was -17.6% (inactive).
